The record followed here is PubChem BioAssay (Tox21).

Results filed as inconclusive are left out. Where a call stands in place of a potency, no number is given. Calls of active or inactive are those of the source. The call rests on the fitted dose curve; in most records, active means well fitted activation curve with a large enough effect in the signal ratio in the repeat runs (not every such curve was filed as active); inconclusive means weak or mixed curves, or effect the other way; inactive means flat fitted curve, though single readings scatter; the % refers to the signal ratio.
Potency means the concentration at half of the fitted maximal effect.

This assay deals with Estrogen receptor beta (Homo sapiens) (UniProt Q92731). In words: qHTS assay to identify small molecule agonists of the estrogen receptor beta (ER-beta) signaling pathway (AID 1259377). As to conditions: ER-beta-UAS-bla HEK293T, beta-lactamase FRET ratio, 16 h; series mostly up to 92.4 µM. From the text: U.S. Tox21 Program National Center for Advancing Translational Sciences [NCATS] NIH Chemical Genomics Center [NCGC] U.S. Environmental Protection Agency [EPA] National Institutes of Environmental Health Sciences [NIEHS] National Toxicology Program [NTP] U.S. Food and Drug Administration [FDA] Tox21 Assay Overview: Estrogen receptor (ER), a nuclear hormone receptor, plays an important role in development, metabolic homeostasis and reproduction. Two subtypes of ER, ER-alpha and ER-beta, have similar expression patterns with some uniqueness in both types. Endocrine disrupting chemicals (EDCs) and their interactions with steroid hormone receptors like ER causes disruption of normal endocrine function. To identify the compounds that activate ER signaling, an ER beta-UAS-bla GripTite cell line (Life technologies, Madison, WI, USA) containing a beta-lactamase reporter gene under the control of an Upstream Activator Sequence (UAS) was used to screen Tox21 10K compound library.
Sequence of Estrogen receptor beta (Homo sapiens) (Q92731 whole entry, looked up): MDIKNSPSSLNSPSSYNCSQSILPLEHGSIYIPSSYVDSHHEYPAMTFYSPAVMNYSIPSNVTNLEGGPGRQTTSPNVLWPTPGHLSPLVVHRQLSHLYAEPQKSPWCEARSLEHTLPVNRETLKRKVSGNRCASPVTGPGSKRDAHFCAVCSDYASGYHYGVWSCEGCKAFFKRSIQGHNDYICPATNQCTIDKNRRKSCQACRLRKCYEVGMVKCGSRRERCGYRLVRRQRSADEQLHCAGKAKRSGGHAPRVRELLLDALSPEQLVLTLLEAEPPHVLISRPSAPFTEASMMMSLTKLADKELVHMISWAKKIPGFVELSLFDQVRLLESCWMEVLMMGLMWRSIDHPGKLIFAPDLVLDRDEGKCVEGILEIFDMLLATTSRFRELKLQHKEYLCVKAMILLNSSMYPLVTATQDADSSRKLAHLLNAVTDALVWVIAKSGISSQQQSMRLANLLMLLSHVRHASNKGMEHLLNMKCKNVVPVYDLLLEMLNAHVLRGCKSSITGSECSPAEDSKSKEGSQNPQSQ
Tox21 Assay Protocol Summary: ER-beta-UAS-bla HEK293T cells were dispensed at 2,000 cells/5 uL of assay medium containing 2% charcoal stripped FBS per well into black wall/clear-bottom 1536-well plates using a Multidrop Combi (ThermoFisher Scientific, Waltham, MA) dispenser. After the assay plates were incubated at a 37C and 5% CO2 for 6 hr, 23 nL of compounds dissolved in DMSO, positive controls or DMSO only was transferred to the assay plate by a Pintool station (Kalypsys, San Diego, CA). The plates were incubated at 37C and 5% CO2 for 16 hr. Then 1 uL of LiveBLAzerTM B/G FRET substrate was added using a BioRAPTR FRD (Flying Reagent Dispenser, Aurora Discovery, San Diego, CA). After the plates were incubated at room temperature for 2 hours, fluorescence intensity was measured by an Envision plate reader (PerkinElmer, Shelton, CT).
In general terms: Quantitative high-throughput screening tests each substance at several concentrations.
Consider `Cc1cccc(C)c1NC(=O)c1ccc(N)cc1`, for which the Potency result was “inactive”. Consider `CCOC(=O)NNc1ccc(N(CC)CC(C)O)nn1` (stereo not given), for which the Potency entry is “inactive”. `O=C(O)CCN(C1(C(=O)NO)CCCC1)S(=O)(=O)c1ccc(Oc2ccc(F)cc2)cc1`: the Potency result is “inactive”. For `CCN1C(=O)c2ccccc2C1Nc1ccc(OCCN2CCCCC2)cc1` (stereo not given), the Potency result was “inactive”. `Clc1ccnc(Cl)n1`: the Potency result was “inactive”.

As to `CCC(=O)OC(=O)CC`, the Potency entry was “inactive”.

Consider `O=C(O)c1cc(=O)c2ccccc2o1`, for which the Potency result is “inactive”. For `CCc1cccc(CC)c1NC(=O)CN(CC(=O)O)CC(=O)O`, the Potency result was “inactive”. As to `CC1(C)CC(O)CC(C)(C)N1`, the Potency result was “inactive”. For the compound `CC(=O)Oc1cc2c(s1)CCN(C(C(=O)C1CC1)c1ccccc1F)C2` (stereo not given), the Potency entry was “inactive”. `C=C(C)C(=O)OCCCCCCCCCC`: the Potency entry is “inactive”. Consider `CCCCOC(=O)CC`, for which the Potency entry is “inactive”. Turning to `CC1=Nc2ccccc2C1(C)C`, the Potency entry is “inactive”. On to `C/C=C/C=C/COC(=O)C(C)C`, for which the Potency result is “inactive”. Consider `CC(C)OC(=O)C(O)(CC(=O)O)CC(=O)O`, for which the Potency result was “inactive”. In the case of `CC1(C)[C@@H](O)CC[C@]2(C)[C@H]3C(=O)C=C4[C@@H]5C[C@@](C)(C(=O)O)CC[C@]5(C)CC[C@@]4(C)[C@]3(C)CC[C@@H]12` it was “inactive”; in that of `CN(C)Cc1cc(C(C)(C)C)c(O)c(C(C)(C)C)c1`, “inactive”; in that of `CCCCOC(=O)CO`, “inactive”. `CCCCCCCCCCCCOC(=O)c1ccc(O)cc1`: the Potency entry is “inactive”. As to `Cc1ccc(O)c(O)c1`, the Potency entry was “inactive”. `Cc1ccc(C(C)C)cc2c(C)ccc1-2`: the Potency result is “inactive”. With `CN1CCN2c3ccccc3Cc3ccccc3C2C1` (stereo not given) the entry was “inactive”. As for `COc1cccc(OC)c1C(=O)O`, the Potency result is “inactive”.

`O=C(O)c1ccc2cc(C(=O)O)ccc2c1`: the Potency entry was “inactive”. For the compound `O=S(=O)(O)c1ccc(N=Nc2c(O)ccc3ccccc23)cc1`, the Potency result is “inactive”. On to `O=C1NC(=O)[C@@H]2CC=CC[C@H]12`, for which the Potency result is “inactive”. For the compound `O=C(c1ccc(O)c(O)c1)c1ccc(O)cc1O`, the Potency was 1370 nM (active). With `c1ccc(C(O[C@@H]2CCCN(CCc3ccc4c(c3)OCO4)C2)c2ccccc2)cc1` the entry was “inactive”.

As to `CCCCCCCCCCCC(=O)OCC(C)OC(=O)CCCCC(=O)O` (stereo not given), the Potency result is “inactive”. As to `OC1CCC(C2CCCCC2)CC1` (stereo not given), the Potency entry was “inactive”. Turning to `O=C1C(c2[nH]c3ccc(S(=O)(=O)O)cc3c2O)=Nc2ccc(S(=O)(=O)O)cc21`, the Potency entry is “inactive”.

Turning to `CN(C)C(=O)COC(=O)Cc1ccc(OC(=O)c2ccc(N=C(N)N)cc2)cc1`, the Potency entry was “inactive”. `CCCC(=O)OC(C)(C)Cc1ccccc1`: the Potency entry was “inactive”. With `CN(C)[C@@H](CCOc1cccc2ccccc12)c1ccccc1` the entry was “inactive”; with `CC(CCc1ccccc1)NCC(O)c1ccc(O)c(C(N)=O)c1` (stereo not given), “inactive”; with `CCCC1CCC(=O)CC1`, “inactive”. Regarding `c1ccc(SSc2ccccc2)cc1`, the Potency result was “inactive”. `CCCCC(CC)COC(=O)CCCCC(=O)OCc1ccccc1` (stereo not given): the Potency entry is “inactive”. Consider `Sc1nc2ccccc2s1`, for which the Potency result is “inactive”. `CNc1ccc([N+](=O)[O-])cc1`: the Potency result was “inactive”.
